# Source: PubChem BioAssay (NCATS)
# Inconclusive results are not listed. Entries that show only a call come without a potency. Values without a mark were called inactive. Activity calls are given as the source filed them. Calls come from the whole dose curve; as a rule, active = well fitted cell-killing curve with a large enough effect; inconclusive = small, poorly fitted or top-dose-only effect, or effect the other way; inactive = flat fitted curve, though single readings scatter.
# How the values were obtained:
# Assay in all cases: Primary qHTS to identify gynecologic anti-cancer compounds using libraries of approved drugs and bioactive compounds (AID 1345084); note: nearly all actives have a fitted effect of over 55% in size
# Details in all cases: Gynecologic cancer cell panel viability, ATPlite luminescence, 48 h; series mostly up to 57.5 µM
# OV90 = system: OV90
# Method in brief: (§1)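 Cytotoxicity screen measuring ATP content by luciferase luminescence. Each compound is applied at five concentrations for 48 h at 37 C with 5% CO2.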
# PA-1 = system: PA-1
# Method in brief: as §1
# Tov-21-G = system: Tov-21-G
# Method in brief: as §1
# Tov112D = system: Tov112D
# Method in brief: as §1
# Potency is the fitted concentration of half-maximal effect.
Compound,Potency (OV90),Potency (PA-1),Potency (Tov-21-G),Potency (Tov112D),"activity change, negative = cytotoxicity (OV90)","activity change, negative = cytotoxicity (PA-1)","activity change, negative = cytotoxicity (Tov-21-G)","activity change, negative = cytotoxicity (Tov112D)"
COc1ccc(CCC(=O)c2c(O)cc(O)cc2O[C@@H]2O[C@H](CO)[C@@H](O)[C@H](O)[C@H]2O)cc1,inactive,inactive,inactive,inactive,–,–,–,–
CC1(C)CC[C@]2(C(=O)O[C@@H]3O[C@H](CO)[C@@H](O)[C@H](O)[C@H]3O)CC[C@]3(C)C(=CCC4[C@@]5(C)C[C@@H](O)[C@H](O)C(C)(C)C5CC[C@]43C)C2[C@@H]1O (stereo not given in full),inactive,inactive,inactive,inactive,–,–,–,–
O=C(O)c1ccccc1NC(=O)N1CCC(c2ccccc2C(F)(F)F)CC1,inactive,inactive,inactive,inactive,–,–,–,–
C=C(C(=O)O)[C@H]1C[C@]2(C)[C@@H](O)CC[C@]23O[C@H]1C[C@@H]3C,inactive,inactive,inactive,inactive,–,–,–,–
COc1nc2sc(C(=O)NC3CC3)c(N)c2c(C)c1Cl,inactive,inactive,inactive,inactive,–,–,–,–
OC[C@H]1O[C@@H](O[C@H]2[C@H](OCc3ccccc3)O[C@H](CO[C@@H]3OC[C@@H](O)[C@H](O)[C@H]3O)[C@@H](O)[C@@H]2O)[C@H](O)[C@@H](O)[C@@H]1O,inactive,inactive,inactive,inactive,–,–,–,–
CC[C@]1(O)CC2CN(CCc3c([nH]c4ccccc34)[C@@](C(=O)OC)(c3cc4c(cc3OC)N(C)[C@H]3[C@@](O)(C(=O)OC)[C@H](OC(C)=O)[C@]5(CC)C=CCN6CC[C@]43[C@@H]65)C2)C1 (stereo not given in full),3160 nM (active),282 nM (active),316 nM (active),282 nM (active),–,–,–,–
CC[C@]1(O)CC2CN(CCc3c([nH]c4ccccc34)[C@@](C(=O)OC)(c3cc4c(cc3OC)N(C=O)[C@H]3[C@@](O)(C(=O)OC)[C@H](OC(C)=O)[C@]5(CC)C=CCN6CC[C@]43[C@@H]65)C2)C1 (stereo not given in full),1780 nM (active),126 nM (active),126 nM (active),158 nM (active),–,–,–,–
Cc1cccc(C)c1-n1c(=O)c2cnc(Nc3ccc(N4CCN(C)CC4)cc3)nc2n2c3ccccc3nc12,12600 nM (active),7940 nM (active),398 nM (active),8910 nM (active),–,–,–,–
COc1ccc(CNC(=O)c2sc3nc(C)cc(C)c3c2N)cc1,inactive,inactive,inactive,inactive,–,–,–,–
CC1(C)CC[C@]2(C(=O)O[C@@H]3O[C@H](CO)[C@@H](O)[C@H](O)[C@H]3O)CC[C@]3(C)C(=CCC4[C@@]5(C)C[C@@H](O)[C@H](O)[C@](C)(C(=O)O)C5CC[C@]43C)C2C1O (stereo not given in full),inactive,inactive,inactive,inactive,–,–,–,–
C[C@@]1(O)[C@H](O)[C@@H](CO)O[C@H]1n1ccc(N)nc1=O,inactive,inactive,inactive,inactive,–,–,–,–
CC1CC(O)/C=C/C(O)C(O)CC(=O)Cc2c(Cl)c(O)cc(O)c2C(=O)O1 (stereo not given),inactive,inactive,inactive,inactive,–,–,–,–
Cc1nc(C)c(-c2ccc(C3CCC(CC(=O)O)CC3)cc2)nc1C(N)=O (stereo not given),inactive,inactive,inactive,inactive,–,–,–,–
Cc1cc(NC(=O)Nc2ccc(F)c(F)c2)n(-c2ccccc2)n1,inactive,inactive,inactive,inactive,–,–,–,–
C[C@@H]1O[C@@H](O[C@@H]2[C@@H](O)[C@@H](O[C@]3(CO)O[C@H](CO)[C@@H](O)[C@@H]3OC(=O)/C=C/c3ccc(O)cc3)O[C@H](CO)[C@H]2OC(=O)/C=C/c2ccc(O)cc2)[C@H](O)[C@H](O)[C@H]1O[C@@H]1O[C@@H](C)[C@H](O[C@@H]2OC[C@](O)(CO)[C@H]2O)[C@@H](O)[C@H]1O,–,–,–,–,-2.82% [at 11.6 µM],32.6% [at 11.6 µM],7.09% [at 11.6 µM],12.6% [at 11.6 µM]
CCCC1(c2ccccc2)NC(=O)N(CC(=O)N(C)Cc2c(F)cccc2Cl)C1=O (stereo not given),inactive,inactive,inactive,inactive,–,–,–,–
C=CC(=O)Nc1cc(Nc2ncc(Cl)c(-c3c[nH]c4ccccc34)n2)c(OC)cc1N(C)CCN(C)C,3980 nM (active),6310 nM (active),15800 nM (active),15800 nM (active),–,–,–,–
COc1c(/C=C/C(C)(C)O)ccc2c1C(=O)OCc1cc(C)cc(O)c1O2,inactive,inactive,inactive,inactive,–,–,–,–
CC(=O)O[C@@H]1[C@@H](O)[C@H](O[C@H]2CC[C@]34C[C@]35CC[C@]3(C)[C@@H]([C@@]6(C)CC[C@@H](C(C)(C)O)O6)[C@@H](O)C[C@@]3(C)[C@@H]5C[C@H](O[C@@H]3O[C@H](CO)[C@@H](O)[C@H](O)[C@H]3O)[C@H]4C2(C)C)OC[C@H]1O,inactive,inactive,inactive,inactive,–,–,–,–
